According to PubChem BioAssay AID1159580 (chemical genetic matrix, 2015):
The whole screen tested about 5,500 compounds, of which about 2,000 (36%) were called active. Another 18% or so got no clear call; they are omitted. Cut-off read from the data, not from the text of the source: active = normalized growth mostly below about 0.91 (no sharp cut-off); inconclusive = no clear call, values can overlap the other calls; inactive = mostly above about 0.92. The list shows a part of the results.

Assay: chemical genetic growth profiling, strain panel (AID 1159580);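 note: tested at 20 µM; growth read once vehicle control cultures reached saturation at 30 °C; 1 = growth at the plate median or of vehicle wells; lower values mean less growth of the strain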
Conditions: S. cerevisiae deletion strains, growth OD

Measured: normalized growth

C[C@]12CCC3c4ccc(OS(=O)(=O)O)cc4CCC3C1CCC2=O (some centres undefined)
inactive: locus YAL021C, strain ccr4, hits give low values 0.957 | locus YAL026C, strain drs2, hits give low values 1.01 | locus YAL030W, strain snc1, hits give low values 0.986 | locus YBL061C, strain skt5, hits give low values 0.967 | locus YBR009C, strain hhf1, hits give low values 1.02 | locus YBR023C, strain chs3, hits give low values 0.987 | locus YBR171W, strain sec66, hits give low values 1 | locus YBR231C, strain swc5, hits give low values 1.01 | locus YBR279W, strain paf1, hits give low values 0.999 | locus YCL011C, strain gbp2, hits give low values 0.998 | locus YCL016C, strain dcc1, hits give low values 0.986 | locus YCL061C, strain MRC1, hits give low values 1.01 | locus YCL069W, strain vba3, hits give low values 0.995 | locus YCR088W, strain abp1, hits give low values 0.998 | locus YDL005C, strain med2, hits give low values 0.978 | locus YDL040C, strain nat1, hits give low values 1 | locus YDR001C, strain nth1, hits give low values 0.995 | locus YDR069C, strain doa4, hits give low values 0.989 | locus YDR137W, strain rgp1, hits give low values 0.976 | locus YDR159W, strain sac3, hits give low values 1 | locus YDR195W, strain ref2 0.999 | locus YDR297W, strain sur2, hits give low values 1 | locus YDR334W, strain swr1, hits give low values 0.993 | locus YDR335W, strain msn5, hits give low values 1 | locus YDR392W, strain spt3, hits give low values 0.923 | locus YEL003W, strain gim4, hits give low values 0.998 | locus YEL037C, strain rad23, hits give low values 1.01 | locus YEL061C, strain CIN8 (second series), hits give low values 1.03 | locus YER015W, strain faa2, hits give low values 0.993 | locus YER016W, strain bim1, hits give low values 0.962 | locus YER111C, strain swi4, hits give low values 0.959 | locus YER155C, strain BEM2 (second series), hits give low values 1 | locus YFR010W, strain ubp6, hits give low values 1.02 | locus YGL167C, strain pmr1, hits give low values 1 | locus YGL173C, strain kem1, hits give low values 0.97 | locus YGL227W, strain vid30, hits give low values 0.981 | locus YGL240W, strain doc1, hits give low values 0.983 | locus YGL253W, strain hxk2, hits give low values 0.996 | locus YHR013C, strain ard1, hits give low values 0.939 | locus YHR027C, strain rpn1, hits give low values 1.01 | locus YHR030C, strain SLT2, hits give low values 0.961 | locus YHR079C, strain IRE1, hits give low values 0.961 | locus YHR142W, strain chs7, hits give low values 0.983 | locus YJL092W, strain hpr5, hits give low values 1 | locus YJL095W, strain BCK1 (second series), hits give low values 0.977 | locus YJL095W, strain BCK1, hits give low values 0.992 | locus YJL115W, strain asf1, hits give low values 0.995 | locus YJL129C, strain trk1, hits give low values 0.958 | locus YJL154C, strain vps35, hits give low values 0.974 | locus YJL164C, strain tpk1, hits give low values 0.996 | locus YJL166W, strain qcr8, hits give low values 1.01 | locus YJR066W, strain TOR1, hits give low values 0.942 | locus YKL160W, strain elf1, hits give low values 0.928 | locus YKR026C, strain gcn3, hits give low values 1 | locus YKR091W, strain srl3, hits give low values 0.991 | locus YLL001W, strain dnm1, hits give low values 1.02 | locus YLL026W, hits give low values 1.02 | locus YLL041C, strain sdh2, hits give low values 0.991 | locus YLR027C, strain aat2, hits give low values 1.01 | locus YLR113W, strain HOG1, hits give low values 1.02 | locus YLR221C, strain rsa3, hits give low values 1.04 | locus YLR258W, strain gsy2, hits give low values 1 | locus YLR262C, strain YPT6 (second series), hits give low values 0.984 | locus YLR320W, strain mms22, hits give low values 1.01 | locus YLR342W, strain FKS1, hits give low values 0.971 | locus YLR357W, strain rsc2, hits give low values 0.983 | locus YLR370C, strain arc18, hits give low values 1.01 | locus YLR384C, strain iki3, hits give low values 0.981 | locus YML120C, strain ndi1, hits give low values 1 | locus YMR058W, strain fet3, hits give low values 1.01 | locus YMR125W, strain sto1, hits give low values 0.97 | locus YMR129W, hits give low values 1.01 | locus YMR205C, strain PFK2, hits give low values 1 | locus YMR231W, strain pep5, hits give low values 0.995 | locus YNL071W, strain lat1, hits give low values 1.02 | locus YNL183C, strain NPR1, hits give low values 0.975 | locus YNL209W, strain ssb2, hits give low values 0.985 | locus YNL248C, strain rpa49, hits give low values 0.89 | locus YNL322C, strain KRE1 (second series), hits give low values 0.948 | locus YNR049C, strain mso1, hits give low values 0.99 | locus YOR001W, strain rrp6, hits give low values 1.03 | locus YOR070C, strain gyp1, hits give low values 0.987 | locus YOR080W, strain dia2, hits give low values 0.991 | locus YOR083W, strain WHI5, hits give low values 0.912 | locus YOR106W, strain vam3, hits give low values 0.971 | locus YOR231W, strain MKK1, hits give low values 1 | locus YOR265W, strain rbl2, hits give low values 1.01 | locus YOR270C, strain vph1, hits give low values 0.917 | locus YOR290C, strain snf2, hits give low values 0.977 | locus YPL051W, strain arl3, hits give low values 0.987 | locus YPL078C, strain atp4, hits give low values 0.965 | locus YPL106C, strain sse1, hits give low values 0.968 | locus YPL240C, strain hsp82, hits give low values 0.999 | locus YPL256C, strain CLN2, hits give low values 0.982
